# From the supplement of paper PMC3334620
# Whole data set: some 33,000 sequences, median “E-score (-0.5 to 0.5)” near -0.043, cut for the highest 2% near 0.37. The entries come from a sample that favours the highest values as a whole.
# Target: T1, Upc2 (UniProt Q12151)
# T1 sequence: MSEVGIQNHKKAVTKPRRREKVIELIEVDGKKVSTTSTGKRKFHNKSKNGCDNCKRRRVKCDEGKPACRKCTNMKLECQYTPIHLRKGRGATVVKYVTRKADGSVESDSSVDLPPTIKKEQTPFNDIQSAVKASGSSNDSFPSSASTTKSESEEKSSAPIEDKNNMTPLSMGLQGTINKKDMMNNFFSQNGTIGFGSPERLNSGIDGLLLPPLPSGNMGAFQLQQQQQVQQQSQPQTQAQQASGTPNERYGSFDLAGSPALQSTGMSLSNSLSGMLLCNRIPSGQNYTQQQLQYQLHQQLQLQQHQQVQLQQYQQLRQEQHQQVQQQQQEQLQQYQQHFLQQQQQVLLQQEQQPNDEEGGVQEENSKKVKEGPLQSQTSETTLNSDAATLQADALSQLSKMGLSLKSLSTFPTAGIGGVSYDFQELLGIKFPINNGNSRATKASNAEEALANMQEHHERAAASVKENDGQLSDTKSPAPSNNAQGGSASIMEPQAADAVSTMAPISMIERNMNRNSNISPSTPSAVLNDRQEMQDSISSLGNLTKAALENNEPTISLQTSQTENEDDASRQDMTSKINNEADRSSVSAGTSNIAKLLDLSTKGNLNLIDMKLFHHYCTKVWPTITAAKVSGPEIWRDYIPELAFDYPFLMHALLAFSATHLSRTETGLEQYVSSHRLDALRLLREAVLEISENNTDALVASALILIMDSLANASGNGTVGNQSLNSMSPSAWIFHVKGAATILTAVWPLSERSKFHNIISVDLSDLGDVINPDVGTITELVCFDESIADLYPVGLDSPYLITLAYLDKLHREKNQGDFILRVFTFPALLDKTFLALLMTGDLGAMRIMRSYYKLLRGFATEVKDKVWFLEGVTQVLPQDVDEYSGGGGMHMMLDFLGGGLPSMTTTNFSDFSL
# Experiment: PBM E-score (8-mer binding enrichment) (E-score (-0.5 to 0.5)); higher = stronger / more preferred TF binding
# Conditions: protein concentration: 200 nM; construct: GST-full length
# Protocol: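 Universal 'all 10-mer' protein binding microarrays (Agilent AMADID 015681) probed with GST-tagged S. cerevisiae TFs (full-length or DBD) made by in vitro transcription/translation (PURExpress), about 100-200 nM. Bound TF was detected with fluorescent anti-GST. Each ungapped 8-mer (which stands for itself and its reverse complement) is scored by the PBM enrichment score (E-score), a modified Wilcoxon-Mann-Whitney statistic from -0.5 to +0.5, computed with the Universal PBM Analysis Suite. Scale: above 0.35 generally sequence-specific binding.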
row,Sequence,PBM E-score
1,CTCGGTTA,0.381
2,ATTTAGAA,-0.14
3,CATTGGTA,-0.184
4,TGCGTACA,0.318
5,TCTCGTCA,-0.0265
6,CGGCCGTC,-0.0655
7,ATCGAATA,0.211
8,GTCGCTAA,0.271
9,AGCGAGGA,0.144
10,GGTACACA,-0.235
11,GACTGATC,-0.118
12,CGATCGTC,0.128
13,AACATTGT,0.0538
14,ACGAGTGC,0.377
15,ACGTACGT,0.293
16,CCTGTACG,0.436
17,CGAAACGC,0.15
18,ACGAACCG,0.378
19,AACGATTA,0.364
20,ATGTCTTG,-0.0852
21,ACTCGGTC,0.0379
22,TCATACGA,0.469
23,CCGGCTAA,-0.199
24,CGCTGGAA,-0.186
25,ATCGAAGC,-0.00965

row,Sequence,PBM E-score
1,CGGGCCAA,-0.307
2,CATCTGGG,-0.133
3,CGAACGAG,0.427
4,ACCTATAC,0.382
5,AACCTGTA,0.118
6,ACTCGTTA,0.35
7,CACGAGTC,0.00415
8,ACGAGTAA,0.348
9,CGTACGAA,0.444
10,ACCTGGAA,0.0285
11,ACGACTCA,0.29
12,ACCCTGGC,-0.206
13,CCCTGTAG,-0.234
14,ATGGTCTG,-0.129
15,GTACGGTA,0.365
16,CTATCGAA,-0.056
17,CTGTACCA,-0.134
18,CAGAACGC,-0.0286
19,CTATTTAC,0.104
20,CACGATGG,0.0566
21,GCTCGTAA,0.456
22,CTTACGCA,0.146
23,CACCACGC,-0.221
24,AGCAGATG,-0.221
25,CCACGAAA,-0.0902

row,Sequence,PBM E-score
1,ACGAGTGG,0.295
2,CCGTTTAA,0.466
3,CTACGAAA,0.272
4,AACGAGCC,0.449
5,GCGTTTCA,-0.0903
6,GCTACGAA,0.395
7,AACCCTCT,-0.202
8,GCAGTGGA,-0.123
9,CTATCGTC,-0.0375
10,GGTACCAC,-0.18
11,ATTATGAG,-0.102
12,GCGTTTCC,0.0493
13,GCGTTTAA,0.4
14,AGTATATA,0.282
15,GAGTGAGA,-0.214
16,ATTTTTCG,0.0906
17,AACATACT,0.0309
18,ATTCGTAG,0.285
19,ATTAAACA,-0.0789
20,CCCGTTTA,0.456
21,CTACGAAC,0.333
22,GACGAGAA,0.0864
23,CGGACGAC,-0.21
24,AATACGAG,0.457
25,ATCGTACC,0.455

row,Sequence,PBM E-score
1,GTGTATAA,0.138
2,CAACGATA,0.228
3,ACGAGCGC,0.347
4,CGTAACGC,0.324
5,CATCGTGC,0.054
6,GCGACGCA,0.108
7,GCAGTACC,-0.124
8,CTCTCGAA,-0.0265
9,TCGCATCA,0.209
10,GGACGGGA,-0.0849
11,CTAAGCTA,0.015
12,GTGACCAC,-0.283
13,ATTGTACA,-0.0603
14,GCACGACC,-0.2
15,TAATACGA,0.429
16,ACTCGACA,0.0576
17,GTAACCGA,0.322
18,ACGTACGG,0.354
19,GTAAGCGA,0.388
20,AATTTACG,0.335
21,TTATACAA,0.0521
22,CCGACGGA,-0.0042
23,ACCCTCGA,-0.244
24,GGCTACTA,-0.0652
25,AAAGAAGT,-0.0114

row,Sequence,PBM E-score
1,GAGTCGTA,0.43
2,AGCGCTTG,-0.188
3,AGCATCCG,0.106
4,GGCCAACC,-0.0824
5,ACTGTCCA,-0.0712
6,AGTAAACG,0.442
7,TAACTCAA,-0.0155
8,ATTCACGA,0.0672
9,ACGAGCCT,0.396
10,CATGGATA,-0.0903
11,ATCGACAG,-0.0101
12,ACAGTCCT,-0.319
13,CTAGACCA,-0.217
14,CGCCCTAG,-0.158
15,ATTATACG,0.482
16,CCTATACG,0.487
17,AGGCCAAG,-0.17
18,TAAGACAA,0.0602
19,CATATAAG,0.17
20,GGAACGCC,0.013
21,GATTAGCC,0.0747
22,CCGTATAA,0.483
23,GAGGGAAC,-0.0277
24,CCTTAGCA,-0.336
25,ACCGAGCT,0.186

row,Sequence,PBM E-score
1,ATCCGAAC,0.146
2,AAACGGCT,0.296
3,AGACGATC,-0.0293
4,GACGACAA,0.0707
5,ATCGACAA,0.0687
6,AGTTTAAG,0.0878
7,GACGACAC,-0.079
8,ACGATTTG,0.28
9,AGTGCAGC,-0.22
10,ACATGCGA,0.128
11,TGACGAAA,0.00712
12,CTACGAAG,0.316
13,CGGGTACG,0.43
14,AAACGAGA,0.469
15,GCGCACTA,-0.00558
16,ACTGTACC,-0.077
17,GAAGGCGC,-0.132
18,AACGATTG,0.391
19,AAGGTTAT,-0.0588
20,AGGAACGG,0.322
21,ACGCTTAA,0.135
22,TAACGTCA,0.0914
23,TATCGTAA,0.384
24,CTACGGAA,0.0194
25,GGCTGTGA,-0.125

row,Sequence,PBM E-score
1,CATCCACA,-0.0464
2,AGTCGAAG,-0.273
3,ACTGTACT,0.0214
4,AATTGAGC,-0.0691
5,ATCAAAAC,0.0147
6,CTCGGCGC,0.069
7,ATCATACG,0.383
8,GATACAAA,0.106
9,GGCTAACC,-0.0479
10,CAATAAGG,-0.351
11,ACCGTATC,0.345
12,CGTAAAAG,0.405
13,AGGTCGTG,0.0575
14,ACTATACT,0.152
15,CGTATGGA,0.423
16,AACGTATC,0.142
17,CCAACGAG,0.091
18,AATCGTAC,0.43
19,AGATTGCT,-0.117
20,ACCGTACA,0.39
21,CGTAAACG,0.473
22,AAAGAGTT,-0.235
23,TATCCATA,0.2
24,CCAACGAA,0.109
25,ACCGTTTG,0.333

row,Sequence,PBM E-score
1,GGTACGAA,0.459
2,AACGACTT,0.305
3,AATGCAGA,-0.0923
4,ATACGGTG,0.408
5,AATACGCT,0.212
6,ACGAACAG,0.314
7,GATGGGAA,-0.0309
8,CATACGAG,0.486
9,CCGTATCC,0.331
10,CTACGACC,0.364
11,GTCTGGAA,-0.122
12,GGATGGTA,0.0248
13,GGTAAAGA,0.0863
14,ACCGTATG,0.381
15,CACGATGA,0.169
16,GTATAGCA,0.377
17,CGCAGTAG,-0.0605
18,AGCGTATC,0.166
19,CTAAACGC,0.416
20,CCTGTACA,-0.0382
21,CAGTCGCC,-0.196
22,GACGACGC,0.0643
23,AACGAAGA,0.424
24,AGCGTAAT,-0.0565
25,TCATGAAA,0.0303

row,Sequence,PBM E-score
1,AGCTCTCA,-0.214
2,AAGCTTCG,0.145
3,CCGTACGC,0.308
4,AATACGTG,0.155
5,ATAGTATC,0.0546
6,GGATCGAC,-0.14
7,GCTCATCA,-0.195
8,ACCCTCTG,-0.236
9,ATATACCA,0.0254
10,AAGATACG,0.349
11,GCCGTACC,0.379
12,ACTCTAGC,-0.12
13,AATCGAGT,0.0695
14,ATATATAC,0.265
15,CGCTCGTC,0.127
16,AACGACCT,0.386
17,TTCGTAAA,0.459
18,ATCGTAAG,0.354
19,AGAAACGG,0.217
